Hits are enriched below; roughly 0.28% of the tested compounds scored in any of these assays.
hcGAS inh = blocks human cGAS activity; AID 1259398; Q8N884; hit rate 0.081% among 290,000; recombinant h-cGAS, ATP depletion, Kinase-Glo luminescence; inhibition, % at 12.5 µM;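 also: 0% = vehicle reaction and 100% = reaction without DNA for no activity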
Target sequence (Q8N884 whole entry, looked up): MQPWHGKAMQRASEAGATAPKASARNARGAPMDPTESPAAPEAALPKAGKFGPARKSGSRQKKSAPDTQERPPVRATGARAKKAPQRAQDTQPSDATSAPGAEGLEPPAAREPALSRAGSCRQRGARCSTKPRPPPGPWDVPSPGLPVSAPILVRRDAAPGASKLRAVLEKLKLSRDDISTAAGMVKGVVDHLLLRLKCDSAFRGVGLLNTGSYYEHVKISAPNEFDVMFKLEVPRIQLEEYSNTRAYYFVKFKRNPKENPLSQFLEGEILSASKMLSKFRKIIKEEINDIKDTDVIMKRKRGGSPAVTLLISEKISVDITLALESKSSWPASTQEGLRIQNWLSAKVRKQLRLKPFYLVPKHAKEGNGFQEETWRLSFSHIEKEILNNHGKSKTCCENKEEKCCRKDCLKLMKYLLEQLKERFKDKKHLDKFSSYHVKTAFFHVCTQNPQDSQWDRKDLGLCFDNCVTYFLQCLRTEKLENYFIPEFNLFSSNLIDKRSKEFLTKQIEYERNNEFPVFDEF
NPYLR7 agonist = mosquito NPYLR7 agonism; HEK293T NPYLR7/Galpha15, GCaMP6s calcium fluorescence; activation, % at 10 µM; hit rate 0.15% among 270,000; in the data active = activation above about 40%;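 also: 0% = vehicle and 100% = reference agonist at the receptor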
mcGAS lum = mouse cGAS inhibition by luminescence; inhibition, % at 12.5 µM; Q8C6L5; recombinant cGAS, Kinase-Glo ATP depletion luminescence; AID 1259399; hit rate 0.15% among 160,000;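 also: 0% = negative control wells and 100% = reference inhibitor with no enzyme activity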
Active calls of the source: *; · = not tested or not shown; ! = not active in a repeat. Rule as the data show it, unless noted: active = inhibition above about 40%; inactive = the rest.

SMILES | hcGAS inh | NPYLR7 agonist | mcGAS lum
OC[C@H]1O[C@@H](n2cnc3c(NCc4ccco4)ncnc32)[C@H](O)[C@@H]1O | -2 | 7 | -4
COc1cc(C(=O)C=Cc2cccc(O)c2)ccc1O | 1 | 0 | 41*
CNc1nc2cnc(Nc3cccc(F)c3)cc2n1CCN1CCOCC1 | -6 | 10 | -9
COc1ccc(NCc2ccc(OC)c(Br)c2)cn1 | -13 | 86* | -9
CC(C)C(=O)Nc1sc2c(c1-c1nc3ccccc3s1)CCN(C)C2 | 10 | 49* | 0
CCn1cc(C(=O)Nc2nccs2)c2nn(-c3ccccc3)c(=O)c-2c1 | -4 | 6 | -8
Nc1c(S(=O)(=O)O)cc2c3c(cccc13)C(=O)N(CCO)C2=O | -8 | 93* | -1
COC(=O)c1ccc(C=CC(=O)c2ccc(O)c(OC)c2)cc1 | -4 | 0 | 44*
CCOc1ccc2cc(-c3nc4ccccc4s3)c(=O)oc2c1 | -4 | 0 | -5
O=C(CC(c1cccc([N+](=O)[O-])c1)c1c[nH]c2ccccc12)N1CCN(c2ccccc2F)CC1 (configuration not stated) | -1 | 3 | -3
O=C1NC(=S)SC1=Cc1ccc(F)c(F)c1 | 12 | 6 | 36
COC(=O)Nc1ccc(S(=O)(=O)N2CCCC(C(=O)N3CCCC(C(F)(F)F)C3)C2)cc1 (configuration not stated) | -5 | -6 | -7
COc1ccc(S(=O)(=O)Oc2ccccc2CN(C(=O)Nc2ccccc2OC)C2CC2)cc1 | -5 | 2 | -9
O=C(NN=Cc1ccccc1C(F)(F)F)c1cnccn1 | 1 | -5 | 55*
CS(=O)(=O)/C(C#N)=C/c1cnc2ccc(Br)cn12 | 88* | 1 | -7
O=C1NC(=S)SC1=Cc1ccccc1Cl | 56* | 6 | ·
Cc1ccc(/C=C/C2=NC(=C\c3cccs3)/C(=O)O2)cc1 | -4 | 0 | ·
CCCC(=O)NC(c1cccc([N+](=O)[O-])c1)c1ccc2cccnc2c1O (configuration not stated) | -2 | 0 | ·
O=C1c2cccc3c(NCC(O)CCl)ccc(c23)C(=O)N1c1ccccc1 (configuration not stated) | -5 | 94*! | -4
CC(=O)N1CCc2c(sc(NC(=O)Cc3ccccc3)c2-c2nc3ccccc3s2)C1 | -5 | 3 | ·
N#C/C(=C\c1ccc(N2CCCCC2)s1)c1cccc(Cl)c1 | -2 | 28 | ·
Cc1cc(Oc2ccc([N+](=O)[O-])cc2)nc(SCc2ccccc2Cl)n1 | -9 | 19 | -6
CC(=O)NC1CCN(c2cc(C)c3cc4c(cc3n2)CCC4)CC1 | -6 | 7 | ·
Nc1ccc2c3c(cccc13)C(=O)N(c1ccccc1)C2=O | -1 | 76* | ·
COc1ccc(CCN2COc3ccc4c(c3C2)O/C(=C\c2ccncc2)C4=O)cc1OC | -2 | 55* | 11
SMILES | hcGAS inh | NPYLR7 agonist | mcGAS lum
N#CC1C(=N)SC(=N)C(C#N)C1c1ccc(Cl)cc1Cl (configuration not stated) | 7 | 164* | ·
COc1ccc(-c2cccc(-c3ccc(NC(=O)c4c(F)cccc4F)cc3)n2)cc1 | -2 | 1 | -4
O=C(NCc1cccc(C(F)(F)F)c1)c1cc2n(n1)CCN(Cc1cccc(Cl)c1)C2=O | -2 | 14 | 16
NC(=O)N/N=C\c1c[nH]c2ccccc12 | 1 | -6 | 0
Cc1sc2nc(C(C)SC3=NCCS3)[nH]c(=O)c2c1C (configuration not stated) | -4 | -24 | -5
CC(C)(C)n1nc(C2CC2)cc1C(=O)NCC1Cc2ccccc2O1 (configuration not stated) | -3 | 1 | ·
N#Cc1c(N)nc(SCC(=O)c2ccccc2)c(C#N)c1-c1ccc(O)cc1 | -1 | -4 | -3
COc1ccc(NC(=O)Cn2nc3c(SC4CCCCC4)nccn3c2=O)cc1OC | -5 | -7 | -4
O=C(/C=C/c1ccccc1)N1CCCN(c2nc(C3CCOCC3)nc3c2cnn3-c2ccccc2)CC1 | -8 | 10 | -6
O=C1C2C3C=CC(CC3)C2C(=O)N1/N=C\c1cc2c(cc1Br)OCO2 (configuration not stated) | 0 | 4 | -3
COc1cc(C=CC(=O)c2ccc(C#N)cc2)ccc1O | 2 | 3 | 3
C=CCN1C(=O)c2cccc3c(Cl)ccc(c23)C1=O | -3 | 3 | -5
O=c1[nH]c2ccc(Cl)cc2o1 | -4 | 7 | ·
CC(C)(C)c1cc2nc(C(=O)N3CCc4ccccc4C3)cc(-c3ccccc3F)n2n1 | 1 | -13 | 1
N#CC(C#N)=C1C=C2C=C(N3CCCCC3)CCC2CC1 (configuration not stated) | -12 | 116* | -5
CC(C)NCCN1C(=O)C(C)SC1c1ccc(F)cc1 (configuration not stated) | -4 | -2 | -6
N#CC1C(=N)SC(=N)C(C#N)C1c1ccccc1I (configuration not stated) | 9 | 36 | ·
Cc1cc(C)n(CCNC(=O)c2ccc3oc(Cc4ccccc4)nc3c2)n1 | -3 | 2 | -8
CCC1=NN2C(=N)/C(=C\c3ccccc3Br)C(=O)N=C2S1 | 16 | 2 | ·
O=C(Nc1ccccc1I)c1c2c(nc3ccccc13)CCCC2 | -6 | -1 | -9
CCc1cc2c(=O)n(CC)c(SCc3cc(=O)n4cc(C)ccc4n3)nc2s1 | -6 | 1 | ·
Cc1cc(O)c(C=O)c2c1C(=O)Oc1c(C)c(O)c3c(c1O2)C(O)OC3=O (configuration not stated) | 42* | -8 | ·
O=C(O)c1ccc(-n2c(O)c(C=C3C=Nc4ccccc43)sc2=S)cc1 | -7 | -1 | -1
CCN1C(=Cc2cc(C)[n+](CC3CCCO3)c(C)c2)Sc2ccccc21 (configuration not stated) | -1 | 123* | -4
CCCC[n+]1c(C)cc(C=C2Sc3ccccc3N2C)cc1C | -1 | 198* | ·
SMILES | hcGAS inh | NPYLR7 agonist | mcGAS lum
CSc1ccc(C2CC(c3cccs3)=Nc3ncnn32)cc1 (configuration not stated) | -5 | 124* | ·
O=C1C(=Cc2ccco2)Sc2ccccc21 | -5 | 8 | ·
O=C(O)c1ccc([C@@H]2Nc3ccc(I)cc3[C@@H]3C=CC[C@@H]32)cc1 | 28 | 10 | 71*
CN1CC(=O)N2C[C@@H](NC(=O)CCN3CCCCCC3=O)C[C@H]2C1=O | -5 | 7 | ·
COCC1CN(C2CCC2)CC12CCN(C(=O)C1(c3ccccc3)CC1)CC2 (configuration not stated) | -18 | · | -6
Cc1cc(=O)n2[nH]cc(-c3ccccc3Cl)c2n1 | 46* | 3 | 26
COc1c(O)cc2c(=O)oc3c(OC)c(O)cc4c(=O)oc1c2c34 | 75* | 4 | 8
COc1ccccc1C1c2cccn2CCCN1Cc1ccccc1[N+](=O)[O-] (configuration not stated) | 81* | 7 | -5
O=C(O)C1C2CC3C1C(=O)Oc1ccccc1C1c4sc(=O)[nH]c4SC2C13 (configuration not stated) | -4 | 15 | 14
O=c1[nH]c2cc(Cl)c(Br)cc2o1 | 24 | -3 | 42*
Cc1ccc(CN(Cc2ccc3c(c2)OCO3)C(=O)CN(CC2CCCO2)C(=O)Nc2ccc(F)cc2F)o1 (configuration not stated) | -4 | 12 | -3
CN1C(=S)N(c2ccc3c(c2)CCC3)C(=O)/C1=C\c1ccncc1 | -2 | 41* | -3
C=CCCC(O)CN(CCCOC)Cc1nc2scc(-c3ccc(OC)cc3)c2c(=O)[nH]1 (configuration not stated) | 1 | -1 | -2
NCCNc1ccc2c3c(cccc13)C(=O)N(c1ccc(Cl)cc1)C2=O | 4 | 104* | ·
O=C(c1cnccn1)N1CCc2[nH]c3c(Cl)cc(Cl)cc3c2C1 | 18 | 3 | 22
CN1CC(=O)N(CCCC(=O)O)C1=O | -5 | 6 | ·

Screening data deposited in PubChem BioAssay by Fisher Drug Discovery Resource Center.
